Growth data for 40 compounds are collected here from PubChem BioAssay (NCI).

Compounds without any hit were thinned out: in the full panel of roughly 83,000, 20% have a hit.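 Cells were grown in 96-well plates and exposed to the test compound at a single concentration for 48 hours; results are reported as percent growth, with values below 10 considered active.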 The source made the active and inactive calls.

The subject of this assay is MDA-MB-468 breast. In words: NCI-60 one-dose screen, 48 h (100 = growth as untreated, 0 = no growth, -100 = all killed). The following applies: 10 µM unless noted.
For the compound `COc1ccc(-c2nsc3c2NC(=O)CC3c2ccc3c(c2)OCO3)cc1` (stereo not given), the growth was 10.3% (inactive). In the case of `CN(Cc1cnc2nc(N)nc(N)c2n1)c1ccc(C(=O)NC(CCC(=O)O)C(=O)O)cc1Br` (stereo not given), the growth is 42.4% (inactive).

Consider `N#Cc1c(NC(=O)c2ccccc2I)sc2c1CCCC2`, for which the growth was 50% (inactive). As for `COc1cc2c(c(OC)c1OC)-c1ccc(NN(C(=O)c3ccccc3)C(=O)c3ccccc3)c(=O)cc1[C@@H](NC(C)=O)CC2` (tested in a mixture with another compound), the growth was 19.5% (inactive). Consider `CCCCCCCCCCCCNC(=O)N[C@H](C(=O)N[C@H]1/C=C/OCCNC(=O)/C=C/[C@H](C(C)C)NC1=O)C(C)C`, for which the growth was 15.5% (inactive). With `Cn1c(SCC(=O)Nc2ccc(-c3nc4ccc([N+](=O)[O-])cc4[nH]3)cc2)nc2ccccc2c1=O`, the growth was 56.5% (inactive). As for `Brc1cccc(-c2nc(-c3ccc4c(c3)OCCO4)co2)c1`, the growth is 34.9% [25 µM] (inactive).

On to `Nc1c(Cl)cc(/C=C2\C=Cc3ccccc32)cc1Cl`, for which the growth is 97.9% (inactive).

As for `COC1OC2COC(c3ccccc3)OC2C(=O)C1NC(=O)c1ccccc1` (stereo not given), the growth was 113% (inactive).

For `CCOC(=O)c1cnn(CC(C)O)c1NC(=O)NCc1ccccc1C(F)(F)F` (stereo not given), the growth is 103% (inactive). For `COc1cccc(NC(=O)Cn2cc(CN3CCN(c4ccnc5cc(Cl)ccc45)CC3)nn2)c1`, the growth is 84.1% (inactive). The figure for `N#CCc1ncc(-c2ccc(C(F)(F)F)cc2)c(NC2CCCCCC2)n1` is 42.3% [100 µM] (inactive); for `CCOC(=O)N1CCN(c2nc(Nc3cc(C)[nH]n3)c3ccccc3n2)CC1` it is 30.6% (inactive).

`OCC1OC(n2cnc3c(N/N=C\c4ccccn4)ncnc32)C(O)C1O` (stereo not given): the growth was -24% (active).

Turning to `O=C1Nc2ccc(Br)cc2/C1=N/c1nc(-c2ccccc2)cs1`, the growth is 99.8% (inactive).

As for `COc1ccc(Cn2cc3c(c2-c2ccccc2)CCc2cnoc2-3)cc1N`, the growth was 10.4% (inactive). With `COc1ccc(Cn2nc3c(c2-c2cc(OC)c(OC)c(OC)c2)-c2oncc2CC3)cc1`, the growth was 27.8% (inactive).

On to `CC(=O)c1c(C)nc2ccccc2c1/C=C/c1cccc(C)c1`, for which the growth is 28.5% (inactive). On to `CC1(c2ccc3ccccc3c2)CCC(=O)O1` (stereo not given), for which the growth is 100% (inactive). Take `COc1ccc(C(=O)N2NC(=O)/C(=C/c3ccc(F)cc3)N=C2c2ccccc2)cc1`: the growth was 90.6% (inactive). Regarding `CCCCCCCCCCCCCCCCCC1=NCCCN1CCO`, the growth is 110% (inactive).

For the compound `COc1cc(OC)c(NC(=O)c2cc3ccccc3cc2O)cc1Cl`, the growth is 75.7% (inactive).

For `Cc1ccc2c(c1)-c1cc(C)nn1-c1ccc(C#N)cc1O2`, the growth was 40.9% (inactive). On to `CCOC(=O)c1nn(CC(O)c2ccccc2)c(NC(=O)Nc2cccc(F)c2)c1C` (stereo not given), for which the growth was 94.6% (inactive). On to `O=C(N/N=c1/ccoc2cccnc12)N1CCN(c2ncccn2)CC1`, for which the growth is 2.98% (active). For the compound `CC1=CC2OC34COC3CC(OC(=O)C(F)(F)F)C4(C)C2(C)CC1` (stereo not given), the growth is 87.5% (inactive). Take `O=C(C1=Cc2cc3ccccc3n2Cc2cnnn21)c1ccccc1`: the growth was 5.98% (active). The figure for `NS(=O)(=O)c1ccc(CCN=C=S)cc1` is -6.54% (active); for `Nc1nccc(=S)[nH]1` it is 109% (inactive); for `COc1ccc(C2=NC(=O)NC2c2ccc(OC)cc2)cc1` (stereo not given) it is 43.9% (inactive). On to `CC(C)=CCC[C@](C)(O)[C@H]1CC[C@]2(C)[C@@H]1CC[C@@H]1[C@@]3(C)C/C(=C/c4ccco4)C(=O)C(C)(C)[C@@H]3CC[C@]12C`, for which the growth is 111% (inactive).

Consider `NCCSSC/C=C\CSSCCN`, for which the growth is 94.6% (inactive). Under `O=C1CSC(=S)N1Cc1cccnc1` stands 47.6% (inactive); under `COc1ccc(/C(C)=C(/c2ccc(OCCCN(C)C)cc2)c2ccc(OC(=O)Cc3ccccc3)cc2)cc1`, 87.2% (inactive); under `CCCCCCCCCCCCCCCCS(=O)(=O)Nc1cc(C(=O)NN)cc(C(=O)NN)c1`, 45.2% (inactive). On to `Cc1ccc(/C=C/c2c(C(=O)/C=C/c3ccc(Cl)cc3)c(C)nc3ccccc23)cc1`, for which the growth was -23.3% (active). Turning to `Cc1cc(N(CCCNc2ccnc3cc(Cl)ccc23)Cc2ccco2)nc(N2CCOCC2)n1`, the growth is 80.3% (inactive). As to `CC1CC(O)CC(C)(C)C1` (stereo not given), the growth was 108% (inactive). The figure for `CC(C)CNc1nc(N=[N+]=[N-])nc(NCC(C)C)n1` is 59.7% [100 µM] (inactive). `CC(C)OP(=O)(CCC(=O)c1c[nH]c2ccccc12)OC(C)C`: the growth was 107% (inactive).
